Data as given in PubChem BioAssay (NCATS).
Results filed as inconclusive are left out. The source made the active and inactive calls. Unless noted, calls follow the shape of the dose curve; as a rule, active = well fitted curve in the direction sought with a large enough effect; inconclusive = small, poorly fitted or top-dose-only effect, or another doubt; inactive = no such curve, though single readings can be large; an effect the other way counts as inactive or inconclusive.

Experiments:
[1] = qHTS assay for measurement of the activity of small molecule inhibitors on Zika virus induced Caspase-3 activity in human astrocytoma cells (AID 1224859); details: SNB-19 ZIKV-induced caspase-3/7, luminescence, 6 h; series mostly up to 45.7 µM
Outline: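 Luminescence read-out (Caspase-Glo 3/7, 30 min RT) of caspase activity in SNB-19 cells infected 6 h with ZIKV, 2 FFU/cell, after 1 h compound pretreatment; % inhibition from induction normalised to uninfected (0%) and infected (100%) wells.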

[2] = qHTS assay to identify small molecule inhibitors of chordoma cells - UCH-2 (AID 1259356); details: UCH-2 chordoma viability, CellTiter-Glo ATP luminescence, 48 h; series mostly up to 46.1 µM
[3] = Identifying Small Molecule Inhibitors of Pancreatic Cancer Stem Cells (A2780, Spheroid) (AID 1259357); details: A2780 spheroid viability;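 also: spheroids pre-formed over 14 days in stem cell medium on hydrogel; potency is read from the fitted curve at half-maximal effect; compound exposure lasted 48 h before the ATP luminescence read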
Outline: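 Spheroids grown 14 days in stem cell media on nonadherent hydrogel before screening; cells attached 4 h, then compound exposure 48 h at 37C, 5% CO2. CellTiter-Glo luminescence normalized to DMSO (no inhibition) and no-cell wells (full inhibition).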

[4] = Identifying Small Molecule Inhibitors of Pancreatic Cancer Stem Cells (A278, Adherent) (AID 1259361);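 also: viability read after 48 h compound exposure; nearly all actives have a fitted effect of over 35% in size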
Outline: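 Luminescent ATP readout (CellTiter-Glo) quantifies surviving cells after a 48 h drug incubation. Normalization uses DMSO wells as no inhibition and media-only wells as full inhibition; bortezomib served as positive control.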

[5] = Identifying Small Molecule Inhibitors of Pancreatic Cancer Stem Cells (Panc1, Adherent) (AID 1259362); details: series mostly up to 46.1 µM;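 also: compound exposure lasted 48 h before the viability read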
Outline: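 Spheroids grown 14 days in stem cell media on hydrogel-coated nonadherent plates; 2D lines seeded directly. Compounds added after 4 h attachment, 48 h at 37C, 5% CO2; CellTiter-Glo luminescence normalized to DMSO (no inhibition) and no-cell wells (full inhibition).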

[6] = Natriuretic polypeptide receptor (hNpr1) antagonism - Pilot counterscreen GloSensor control cell line (AID 1347045; calls by dose curve); details: HEK293 cGMP GloSensor cells, SNP-stimulated luminescence, 20 min; series mostly up to 38.3 µM
Outline: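 HEK293 cGMP GloSensor cells preloaded 2 h with 2% GloSensor reagent, then compound 30 min before baseline luminescence read. Stimulated with 50 uM sodium nitroprusside, 20 min at room temperature, then read again; counterscreen for Npr1 antagonism.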

[7] = target: Atrial natriuretic peptide receptor 1 (Homo sapiens) (UniProt P16066); assay: Natriuretic polypeptide receptor (hNpr1) antagonism - Pilot screen (AID 1347049; calls by dose curve;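 also: agonist-evoked cGMP luminescence read 20 min after hNppA addition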); details: hNpr1 cells, antagonist mode cGMP read-out; series mostly up to 57.5 µM
Outline: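 HEK293 cells co-expressing hNpr1 and the GloSensor pGS-40F cGMP luciferase sensor were preloaded with 2% GloSensor reagent for 2 h. Compounds were added for 30 min at room temperature, then cells were stimulated with 0.1 nM hNppA for 20 min before luminescence readout.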

[8] = qHTS assay to identify small molecule inhibitors of chordoma cells - UCH-1 (AID 1259355); details: UCH-1 chordoma viability, CellTiter-Glo, 48 h, combination, with auranofin plus four topoisomerase inhibitors; series mostly up to 46.1 µM; also: nearly all actives have a fitted effect of over 55% in size
Outline: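 Luminescent ATP read-out (CellTiter-Glo, 30min at room temperature) measured viability of UCH-1 cells exposed for 48hr to test drugs at 15 concentrations, co-dosed with a five-agent combination of auranofin, camptothecin, doxorubicin, rubitecan and topotecan.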

[9] = P-glycoprotein substrates identified in KB-8-5-11 adenocarcinoma cell line, qHTS therapeutic library screen (AID 1346987); details: KB-8-5-11 (P-gp overexpressing) viability, CellTiter-Glo, 72 h; series mostly up to 44.5 µM; also: nearly all actives have a fitted effect of over 65% in size
Outline: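 KB-8-5-11, a colchicine-selected P-gp-overexpressing KB-3-1 subline, was grown without colchicine for the assay. Cells were seeded at 500 cells/well, dosed in concentration-response and incubated 72 h at 37 degree C, 5% CO2. Viability was read by CellTiter-Glo luminescence.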

Atrial natriuretic peptide receptor 1 (Homo sapiens), sequence (P16066 whole entry, looked up): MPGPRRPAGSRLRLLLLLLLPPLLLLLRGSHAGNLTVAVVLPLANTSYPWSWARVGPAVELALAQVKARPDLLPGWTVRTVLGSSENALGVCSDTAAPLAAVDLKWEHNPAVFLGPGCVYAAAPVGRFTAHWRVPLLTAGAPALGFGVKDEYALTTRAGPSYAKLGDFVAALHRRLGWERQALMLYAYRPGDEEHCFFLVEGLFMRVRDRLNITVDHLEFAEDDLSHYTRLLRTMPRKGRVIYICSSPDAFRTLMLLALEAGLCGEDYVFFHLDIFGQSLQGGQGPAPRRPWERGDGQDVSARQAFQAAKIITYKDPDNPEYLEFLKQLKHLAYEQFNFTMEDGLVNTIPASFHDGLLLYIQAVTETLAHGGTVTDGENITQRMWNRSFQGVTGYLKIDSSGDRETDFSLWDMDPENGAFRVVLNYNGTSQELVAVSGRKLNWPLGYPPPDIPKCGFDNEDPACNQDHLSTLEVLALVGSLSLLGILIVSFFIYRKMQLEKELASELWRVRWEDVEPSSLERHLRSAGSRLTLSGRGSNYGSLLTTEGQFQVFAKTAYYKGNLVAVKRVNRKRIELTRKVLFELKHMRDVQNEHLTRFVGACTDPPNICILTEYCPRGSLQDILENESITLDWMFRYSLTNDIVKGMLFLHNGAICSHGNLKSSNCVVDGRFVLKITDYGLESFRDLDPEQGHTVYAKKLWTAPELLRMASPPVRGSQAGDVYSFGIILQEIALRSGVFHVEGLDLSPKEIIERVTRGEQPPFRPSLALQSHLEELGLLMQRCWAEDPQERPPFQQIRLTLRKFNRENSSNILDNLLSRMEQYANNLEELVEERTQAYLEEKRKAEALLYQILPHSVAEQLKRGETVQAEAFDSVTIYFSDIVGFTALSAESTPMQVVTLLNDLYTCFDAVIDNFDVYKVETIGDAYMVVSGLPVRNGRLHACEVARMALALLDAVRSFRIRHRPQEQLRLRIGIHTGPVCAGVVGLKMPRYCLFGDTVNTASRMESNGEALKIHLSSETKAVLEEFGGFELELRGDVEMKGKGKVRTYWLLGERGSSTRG

Nc1ncn([C@@H]2O[C@H](CO)[C@@H](O)[C@H]2O)c(=O)n1
inactive: outcome [1] | Potency [2] | outcome [5] | Potency [6] | Potency [7]
active: Potency [3] 16.6 µM | IC50 (viability decrease) [4] 2.35 µM

CSc1ccc(C(=O)c2[nH]c(=O)[nH]c2C)cc1
inactive: outcome [1] | Potency [8] | Potency [6] | Potency [7]

OCCN1CCN(CCCN2c3ccccc3C=Cc3ccccc32)CC1
inactive: outcome [1] | Potency [8] | Potency [6] | Potency [7]

CCN(Cc1ccncc1)C(=O)C(CO)c1ccccc1 (configuration not stated)
inactive: outcome [1] | Potency [2] | Potency [9] | Potency [6] | Potency [7]

CC[N+](C)(C)c1cccc(O)c1
inactive: outcome [1] | Potency [8] | Potency [6] | Potency [7]

CCOC(=O)C1=C(C)NC(C)=C(C(=O)OC)C1c1cccc([N+](=O)[O-])c1 (configuration not stated)
inactive: outcome [1] | Potency [8] | Potency [6]

CN(C)CCN(Cc1cccs1)c1ccccn1
inactive: outcome [1] | Potency [8] | Potency [6] | Potency [7]

CCN1CCc2nc(N)oc2CC1
inactive: outcome [1] | Potency [8] | Potency [6] | Potency [7]

C[C@]12CCC(=O)C=C1CC[C@@H]1[C@@H]2CC[C@@]2(C)[C@H]1CC[C@]2(O)C(=O)CO
inactive: outcome [1] | Potency [8] | Potency [6] | Potency [7]

NC(=O)c1cn(Cc2c(F)cccc2F)nn1
inactive: outcome [1] | Potency [8] | Potency [6] | Potency [7]

CCc1cccc(N(C)C(N)=Nc2cccc3ccccc23)c1
inactive: outcome [1] | Potency [8] | Potency [6] | Potency [7]

CN1CCN(CC(=O)N2c3ccccc3C(=O)Nc3cccnc32)CC1
inactive: outcome [1] | Potency [8] | Potency [6] | Potency [7]

C[C@]12C=CC(=O)C=C1CC[C@H]1[C@@H]3C[C@@H](O)[C@](O)(C(=O)CO)[C@@]3(C)C[C@H](O)[C@@]12F
inactive: outcome [1] | Potency [9] | Potency [7]

COCCCC/C(=N\OCCN)c1ccc(C(F)(F)F)cc1
inactive: outcome [1] | Potency [8] | Potency [7]

CCN(CC)CCNC(=O)c1cc(S(C)(=O)=O)ccc1OC
inactive: outcome [1] | Potency [8] | Potency [6] | Potency [7]

NC(=Nc1ccccc1)Nc1ccccc1
inactive: outcome [1] | Potency [9]

Cc1cccc(C)c1NC(=O)C(C)N (configuration not stated)
inactive: outcome [1] | Potency [8] | Potency [6] | Potency [7]

CCCCNc1c(C(=O)OCC)c(C)nc2c1cnn2CC
inactive: outcome [1] | Potency [8] | Potency [6] | Potency [7]

COc1ccc(CCN(C)CCCC(C#N)(c2cc(OC)c(OC)c(OC)c2)C(C)C)cc1OC (configuration not stated)
inactive: outcome [1] | Potency [8] | Potency [6] | Potency [7]

CCCN(CCC)CCc1cccc2c1CC(=O)N2
inactive: outcome [1] | Potency [2] | Potency [9] | Potency [6] | Potency [7]

CC(C)COCC(CN(Cc1ccccc1)c1ccccc1)N1CCCC1 (configuration not stated)
inactive: outcome [1] | Potency [8] | Potency [6] | Potency [7]

Cc1ccc(=O)n(-c2ccccc2)c1
inactive: outcome [1] | Potency [8] | Potency [6] | Potency [7]

CCc1c(C)[nH]c2c1C(=O)C(CN1CCOCC1)CC2 (configuration not stated)
inactive: outcome [1] | Potency [2] | Potency [6] | Potency [7]
